Test results reported in PubChem BioAssay (NCI).
This is part of a sample that, as a whole, favours compounds with a hit. Of some 83,000 tested, about 20% had one in any assay.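 The test compound was applied at a single concentration to cells in 96-well plates for 48 hours, and percent growth was recorded.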 Values without a mark were called inactive. Activity calls are given as the source filed them. The calls were made as follows: active = growth percent below 10; inactive = the rest.

Columns and labels:
Assay in all cases: NCI-60 one-dose screen, 48 h (100 = growth as untreated, 0 = no growth, -100 = all killed)
Details in all cases: 10 µM unless noted
[1] = system: DU-145 prostate
[2] = system: K-562 leukemia
[3] = system: MALME-3M melanoma
[4] = system: MDA-MB-231 breast
[5] = system: SF-268 CNS
[6] = system: SF-295 CNS
[7] = system: SF-539 CNS
[8] = system: M14 melanoma
[9] = system: RXF 393 renal

Compound	growth [1]	growth [2]	growth [3]	growth [4]	growth [5]	growth [6]	growth [7]	growth [8]	growth [9]
Cc1ccc(N=C2CSc3nnc(-c4csc5c4CCCC5)n3N2)cc1	25.4%	10.7%	70.6%	43%	40.8%	-6.51% (active)	-2.46% (active)	5.9% (active)	–
COc1c(C(NC(=O)c2ccccc2)c2sccc2C)cc(Cl)c2cccnc12 (centres undefined)	108%	105%	108%	88.4%	100%	103%	106%	103%	–
Cc1cc(O)c2c(c1)C1OC(=O)CCCCCN1C1=C2C(=O)c2cccc(OC3CC(O)C(O)C(C)O3)c2C1=O (centres undefined)	57.2%	28.3%	40.6%	32.7%	90.8%	93.9%	83.5%	66.6%	–
C=C1C(=O)O[C@H]2[C@H]1CC/C(C=Nc1c(N)cc(C(F)(F)F)cc1C(F)(F)F)=C\CC[C@@]1(C)O[C@@H]21	5.82% (active)	-4.88% (active)	–	-49.5% (active)	1.5% (active)	49.7%	-84.5% (active)	-61.2% (active)	-81.6% (active)
COc1ccc(C2CC(=O)c3c(O)c(OC)c(OC)c(OC)c3O2)cc1O (centres undefined)	18.2%	11.6%	57.5%	17.1%	44.6%	6.54% (active)	-13% (active)	7.68% (active)	–
OCCNC(=S)Nc1ccc(-c2nc(N3C[C@H]4CC[C@@H](C3)O4)c3cccn3n2)cc1	8.77% (active)	19.1%	–	4.21% (active)	9.25% (active)	-34.3% (active)	-12.2% (active)	5.27% (active)	-31.4% (active)
COc1cc(C(=O)NNC(=O)c2ccc(NC(=O)CCl)cc2)cc(OC)c1OC	91%	53.7%	–	51.1%	76.8%	93.7%	91.5%	82.6%	92.9%
COC(=O)CC[C@@H](C)[C@H]1CC[C@H]2C3CC[C@@H]4C[C@@H]5CC[C@]4(C)[C@@]3(O5)[C@H](Br)[C@@H](Br)[C@]12C (some centres undefined)	101%	78.2%	103%	99.4%	91.2%	99.3%	103%	90.6%	–
C[N+](C)(CCOC(c1ccccc1)c1ccccc1)CC(=O)OCc1ccccc1	105%	126%	99.7%	113%	106%	103%	105%	91.3%	–
O=C1CC(c2cccc(F)c2)c2c(n[nH]c2-c2ccc(Cl)cc2)N1 (centres undefined)	102%	96.4%	99.4%	80.4%	94.1%	91.8%	91.3%	100%	–
Cc1sc2c(c1C)c(=O)nc1c(-c3nc(-c4ccccc4)cs3)n[nH]n12	104%	94.5%	98.1%	93.3%	96.2%	88.7%	96.3%	96.2%	–
O=C(c1ccccc1)C(c1ccccc1)N1CCOCC1 (centres undefined)	107%	96%	103%	105%	99.1%	94.9%	101%	99.8%	–
C=C1[C@@H](O)C[C@H]2C(C)(C)C[C@H](Cl)C[C@]2(C)[C@H]1C[C@H](O)[C@H]1CC(=O)NC1=O	-29.1% (active)	1.91% (active)	–	-31% (active)	-20.8% (active)	-29.2% (active)	-35.4% (active)	-75.5% (active)	-63.2% (active)
C=C1C[C@H](O)[C@H](Br)C(C)(C)[C@@]12CCC(C)=C(Cl)C2	22.7%	12.3%	38.5%	22.4%	30.9%	-3.01% (active)	34%	-19.7% (active)	–
CCOC(=O)C1=C(C)N=C2Sc3cc(OC(F)(F)F)ccc3N2[C@H]1c1ccccn1	46.5%	21.9%	59.1%	53.9%	47.8%	22.2%	41%	27.3%	–
COC(=O)[C@]12CC[C@@H](C)[C@H](C)[C@@H]1C1=CC[C@@H]3[C@@]4(C)C(C=O)=C[C@@](C)(COS(C)(=O)=O)C4=CC[C@@]3(C)[C@]1(C)CC2	-92.2% (active)	-6.44% (active)	-77.7% (active)	-55.4% (active)	-57.1% (active)	-60.2% (active)	-69.8% (active)	-55.8% (active)	–
COc1ccc2c(CCc3ccc(Cl)cc3)c3[n+](cc2c1OC)CCc1cc2c(cc1-3)OCO2	67.5%	33.5%	55.5%	66.7%	49%	43.3%	53.1%	37.9%	–
COc1ccc2c(CCCc3ccc(Cl)cc3Cl)c3[n+](cc2c1OC)CCc1cc2c(cc1-3)OCO2	17.9%	6.33% (active)	-28.7% (active)	-10% (active)	12.9%	-19.3% (active)	-46.3% (active)	-24.5% (active)	–
CC(=O)Oc1ccccc1C(=O)N=C1[Se]CCN1C(=O)c1ccccc1OC(C)=O	-44.2% (active)	8.83% (active)	–	-22.2% (active)	-77.1% (active)	-67.6% (active)	-79.4% (active)	-57.7% (active)	-72.5% (active)
CC(C)[C@@H](C)/C=C/[C@@H](C)[C@H]1CCC2=C3C=CC4=CC(=O)CC[C@]4(C)[C@H]3CC[C@@]21C	105%	92.6%	110%	105%	98.9%	94.9%	106%	98.6%	–
COc1ccc(-c2nocc2-c2cc(OC)c(OC)c(OC)c2)cc1	15.2%	12.8%	60.3%	25.8%	39%	-4.64% (active)	2.52% (active)	3.03% (active)	–
Cc1ccsc1C(NC(=O)c1ccccc1)c1cc(Cl)c2cccnc2c1O (centres undefined)	41.2%	10.4%	47.4%	37.8%	31.6%	1.35% (active)	18.7%	12.3%	–
CCN(CC)CCCC(C)Nc1cc(-c2ccc(C(F)(F)F)cc2)c(C#N)c2nc3ccccc3n12 (centres undefined)	7.4% (active)	-46.1% (active)	–	-38% (active)	14.6%	-25.9% (active)	-75.1% (active)	-69.6% (active)	-75.7% (active)
Cc1sc2c(c1C)c(=O)nc1c(-c3nc4ccccc4s3)n[nH]n12	106%	94%	97.1%	87.6%	96.1%	92.3%	96.5%	98.6%	–
COc1ccc2nc3cc(Cl)ccc3c(Nc3ccc(N(C)C)cc3)c2c1	91%	80.2%	106%	89.8%	94.5%	86.8%	95.1%	98.2%	–
O=C1CC(c2ccc(Cl)cc2)c2ncn(-c3cccc(Cl)c3)c2N1 (centres undefined)	62.9%	23.8%	53.2%	48.3%	58.2%	47.6%	33%	21.6%	–
CCN(CCN(C)C)C(=O)CNCc1cc(C(N)=O)ccn1	112%	95.2%	114%	97.6%	108%	104%	105%	103%	–
CC1(O)CCC(Nc2cc(-c3ccc(C(F)(F)F)cc3)c(C#N)c3nc4ccccc4n23)CC1 (centres undefined)	67.8%	73.1%	–	50.4%	64.5%	51.9%	63.4%	91.2%	53.2%
